# Experimental data taken from article PMC7862700, “An all-to-all approach to the identification of sequence-specific readers for epigenetic DNA modifications on cytosine”.
# Key:
# Test in all cases: DAPPL (digital affinity profiling via proximity ligation, sequencing); 10 mM Tris-HCl pH 7.5, 50 mM NaCl, 1 mM DTT, 4% glycerol, room temperature, 30 min; GST-TFs on glutathione beads, 16-mer random dsDNA library, 0.1% formaldehyde crosslink after washing; high values mean tight binding
# FEV = molecular target: T1, FEV (Homo sapiens, UniProt Q99581 1-238); details: protein: recombinant; tags: N-terminal GST; dsDNA, one strand shown
# T1 sequence: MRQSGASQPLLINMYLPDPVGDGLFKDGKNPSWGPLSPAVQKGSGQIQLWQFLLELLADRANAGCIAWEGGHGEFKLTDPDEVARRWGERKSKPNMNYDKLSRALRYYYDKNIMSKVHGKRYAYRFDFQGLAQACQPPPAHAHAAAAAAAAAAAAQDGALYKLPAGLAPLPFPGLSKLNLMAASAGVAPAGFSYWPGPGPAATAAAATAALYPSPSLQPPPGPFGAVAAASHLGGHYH
# Outline: (§1)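 Sequencing on an Illumina NextSeq500 followed washing, crosslinking with 0.1% formaldehyde, proximity ligation (BsaI/T4 ligase, 1 h, 37 °C) and PCR amplification of pools that had been incubated for 30 min at room temperature with 200 nmole of a random double-stranded 16-mer DNA library in Tris/NaCl/DTT/glycerol buffer. Each pool held DNA-barcoded human transcription factors, expressed in yeast as GST fusions and captured on glutathione beads, plus a tag-only sample. Binding signal is a hexamer's read frequency for a factor divided by its frequency in the tag-only sample.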
# ETV5 = ETV5 (Homo sapiens, UniProt P41161 1-510); details: protein: recombinant; tags: N-terminal GST; dsDNA, one strand shown
# Chain of ETV5 (P41161 whole entry): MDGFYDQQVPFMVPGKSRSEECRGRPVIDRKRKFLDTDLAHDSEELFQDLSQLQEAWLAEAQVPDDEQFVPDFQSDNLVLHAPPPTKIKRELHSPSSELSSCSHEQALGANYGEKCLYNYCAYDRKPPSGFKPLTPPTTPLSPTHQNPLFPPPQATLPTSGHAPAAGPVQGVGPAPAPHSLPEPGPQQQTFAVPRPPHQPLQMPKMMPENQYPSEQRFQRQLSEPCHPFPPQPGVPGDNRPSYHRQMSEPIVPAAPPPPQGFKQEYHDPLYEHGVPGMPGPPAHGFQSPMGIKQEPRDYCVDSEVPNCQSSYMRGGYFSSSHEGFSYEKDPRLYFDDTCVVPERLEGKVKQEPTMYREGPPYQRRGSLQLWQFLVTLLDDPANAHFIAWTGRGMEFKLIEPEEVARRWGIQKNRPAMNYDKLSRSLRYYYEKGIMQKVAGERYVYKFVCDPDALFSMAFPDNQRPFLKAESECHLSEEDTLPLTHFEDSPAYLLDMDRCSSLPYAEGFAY
# Outline: as §1
# HSF1 = HSF1 (Homo sapiens, UniProt Q00613 1-529); details: protein: recombinant; tags: N-terminal GST; chain copies: 3; dsDNA, one strand shown
# Chain of HSF1 (Q00613 whole entry): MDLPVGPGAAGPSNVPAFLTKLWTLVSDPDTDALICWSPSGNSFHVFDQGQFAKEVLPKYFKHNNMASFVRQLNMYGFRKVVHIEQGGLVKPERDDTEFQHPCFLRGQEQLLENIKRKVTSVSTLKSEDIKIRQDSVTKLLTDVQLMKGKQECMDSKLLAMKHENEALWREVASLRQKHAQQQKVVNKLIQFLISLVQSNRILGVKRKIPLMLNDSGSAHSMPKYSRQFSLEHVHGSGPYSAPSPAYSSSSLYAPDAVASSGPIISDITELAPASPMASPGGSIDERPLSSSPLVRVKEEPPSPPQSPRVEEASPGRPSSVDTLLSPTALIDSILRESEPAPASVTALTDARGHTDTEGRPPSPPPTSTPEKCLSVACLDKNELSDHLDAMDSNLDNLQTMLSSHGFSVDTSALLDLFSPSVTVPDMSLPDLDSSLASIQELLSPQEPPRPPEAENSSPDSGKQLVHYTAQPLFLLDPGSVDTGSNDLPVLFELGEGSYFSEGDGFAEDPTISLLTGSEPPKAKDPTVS
# Outline: as §1
# SPIC = molecular target: T2, SPIC (Homo sapiens, UniProt Q8N5J4 1-248); details: protein: recombinant; tags: N-terminal GST; dsDNA, one strand shown
# T2 sequence: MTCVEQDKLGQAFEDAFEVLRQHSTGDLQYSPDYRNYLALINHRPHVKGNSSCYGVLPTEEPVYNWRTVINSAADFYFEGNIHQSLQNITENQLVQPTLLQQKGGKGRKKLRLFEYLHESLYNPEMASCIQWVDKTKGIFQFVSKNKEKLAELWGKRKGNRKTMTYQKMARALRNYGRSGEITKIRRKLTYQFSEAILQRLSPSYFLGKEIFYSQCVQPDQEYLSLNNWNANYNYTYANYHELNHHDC
# Outline: as §1
# ELF4 = ELF4 (Homo sapiens, UniProt Q99607 1-663); details: protein: recombinant; tags: N-terminal GST; dsDNA, one strand shown
# Chain of ELF4 (Q99607 whole entry): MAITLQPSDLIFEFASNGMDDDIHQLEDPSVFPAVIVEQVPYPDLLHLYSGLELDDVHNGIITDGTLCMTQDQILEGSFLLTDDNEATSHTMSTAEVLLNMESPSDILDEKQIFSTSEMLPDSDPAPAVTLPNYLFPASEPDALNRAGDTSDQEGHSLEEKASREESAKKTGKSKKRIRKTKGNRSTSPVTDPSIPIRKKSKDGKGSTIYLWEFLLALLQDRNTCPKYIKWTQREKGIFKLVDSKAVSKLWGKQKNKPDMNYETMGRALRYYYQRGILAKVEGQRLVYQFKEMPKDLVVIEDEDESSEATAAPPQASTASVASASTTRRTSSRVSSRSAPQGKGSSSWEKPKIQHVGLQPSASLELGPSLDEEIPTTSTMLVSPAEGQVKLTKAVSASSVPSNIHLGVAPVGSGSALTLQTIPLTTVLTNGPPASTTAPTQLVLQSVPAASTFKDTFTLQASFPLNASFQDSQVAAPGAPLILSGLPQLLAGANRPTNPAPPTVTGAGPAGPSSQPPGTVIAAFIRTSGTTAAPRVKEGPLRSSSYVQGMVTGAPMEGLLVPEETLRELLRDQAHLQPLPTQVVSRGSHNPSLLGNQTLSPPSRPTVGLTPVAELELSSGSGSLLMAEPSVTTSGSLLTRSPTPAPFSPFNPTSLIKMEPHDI
# Outline: as §1
# ELK4 = molecular target: T3, ELK4 (Homo sapiens, UniProt P28324-2 1-405); details: protein: recombinant; tags: N-terminal GST; dsDNA, one strand shown
# T3 sequence: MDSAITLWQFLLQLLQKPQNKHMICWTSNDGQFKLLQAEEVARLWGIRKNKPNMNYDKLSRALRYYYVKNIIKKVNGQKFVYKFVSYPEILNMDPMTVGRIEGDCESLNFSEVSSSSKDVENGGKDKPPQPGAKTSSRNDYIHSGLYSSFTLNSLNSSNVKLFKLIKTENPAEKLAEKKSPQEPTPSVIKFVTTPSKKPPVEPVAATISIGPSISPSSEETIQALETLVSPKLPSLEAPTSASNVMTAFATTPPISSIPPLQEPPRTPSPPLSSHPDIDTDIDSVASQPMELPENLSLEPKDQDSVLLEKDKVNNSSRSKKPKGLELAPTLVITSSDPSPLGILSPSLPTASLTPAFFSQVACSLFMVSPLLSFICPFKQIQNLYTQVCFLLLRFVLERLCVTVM
# Outline: as §1
# ETV2 = molecular target: T4, ETV2 (Homo sapiens, UniProt O00321 1-342); details: protein: recombinant; tags: N-terminal GST; dsDNA, one strand shown
# T4 sequence: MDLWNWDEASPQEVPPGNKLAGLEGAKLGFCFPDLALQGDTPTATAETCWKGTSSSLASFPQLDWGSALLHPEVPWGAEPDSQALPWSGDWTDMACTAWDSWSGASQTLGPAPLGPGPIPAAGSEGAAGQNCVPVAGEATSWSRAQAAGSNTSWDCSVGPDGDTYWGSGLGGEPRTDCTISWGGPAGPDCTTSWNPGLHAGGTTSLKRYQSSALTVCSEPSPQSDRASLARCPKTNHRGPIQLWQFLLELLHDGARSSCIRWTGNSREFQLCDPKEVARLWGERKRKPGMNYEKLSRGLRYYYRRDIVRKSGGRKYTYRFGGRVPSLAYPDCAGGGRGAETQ
# Outline: as §1
# ELF3 = molecular target: T5, ELF3 (Homo sapiens, UniProt P78545 1-371); details: protein: recombinant; tags: N-terminal GST; dsDNA, one strand shown
# T5 sequence: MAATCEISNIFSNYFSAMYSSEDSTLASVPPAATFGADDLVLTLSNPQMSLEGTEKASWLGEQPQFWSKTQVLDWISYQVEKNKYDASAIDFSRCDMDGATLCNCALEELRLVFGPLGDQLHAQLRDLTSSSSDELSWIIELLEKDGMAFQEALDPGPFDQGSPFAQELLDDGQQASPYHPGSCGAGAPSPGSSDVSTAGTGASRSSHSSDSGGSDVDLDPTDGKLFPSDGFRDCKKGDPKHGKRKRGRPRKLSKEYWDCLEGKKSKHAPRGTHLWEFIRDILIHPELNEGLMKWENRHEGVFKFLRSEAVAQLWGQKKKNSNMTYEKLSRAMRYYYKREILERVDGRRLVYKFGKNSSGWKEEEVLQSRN
# Outline: as §1
# CRX = CRX (Homo sapiens, UniProt O43186 1-299); details: protein: recombinant; tags: N-terminal GST; dsDNA, one strand shown
# Chain of CRX (O43186 whole entry): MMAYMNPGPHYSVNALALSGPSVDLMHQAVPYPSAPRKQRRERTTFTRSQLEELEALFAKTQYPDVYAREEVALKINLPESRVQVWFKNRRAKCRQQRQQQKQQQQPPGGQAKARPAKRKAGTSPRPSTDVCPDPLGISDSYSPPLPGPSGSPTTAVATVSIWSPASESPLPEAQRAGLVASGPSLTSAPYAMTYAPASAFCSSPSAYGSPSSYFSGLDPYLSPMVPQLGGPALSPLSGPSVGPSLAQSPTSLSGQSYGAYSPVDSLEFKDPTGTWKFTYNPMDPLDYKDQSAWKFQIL
# Outline: as §1
# ETV1 = ETV1 (Homo sapiens, UniProt P50549 1-477); details: protein: recombinant; tags: N-terminal GST; dsDNA, one strand shown
# Chain of ETV1 (P50549 whole entry): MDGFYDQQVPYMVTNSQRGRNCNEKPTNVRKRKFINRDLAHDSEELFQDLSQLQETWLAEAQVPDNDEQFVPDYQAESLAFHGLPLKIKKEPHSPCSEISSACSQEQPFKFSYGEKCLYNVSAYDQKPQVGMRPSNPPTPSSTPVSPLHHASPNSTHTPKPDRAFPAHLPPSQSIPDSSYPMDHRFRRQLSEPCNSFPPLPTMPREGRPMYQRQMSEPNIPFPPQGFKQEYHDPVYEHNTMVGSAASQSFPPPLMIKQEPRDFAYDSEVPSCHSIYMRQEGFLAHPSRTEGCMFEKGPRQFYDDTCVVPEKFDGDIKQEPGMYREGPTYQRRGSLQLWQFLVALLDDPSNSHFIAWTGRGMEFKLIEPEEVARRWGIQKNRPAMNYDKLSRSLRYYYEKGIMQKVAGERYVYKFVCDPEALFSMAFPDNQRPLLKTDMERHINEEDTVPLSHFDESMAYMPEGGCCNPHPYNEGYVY
# Outline: as §1
# ERF = molecular target: T6, ERF (Homo sapiens, UniProt P50548 1-548); details: protein: recombinant; tags: N-terminal GST; dsDNA, one strand shown
# T6 sequence: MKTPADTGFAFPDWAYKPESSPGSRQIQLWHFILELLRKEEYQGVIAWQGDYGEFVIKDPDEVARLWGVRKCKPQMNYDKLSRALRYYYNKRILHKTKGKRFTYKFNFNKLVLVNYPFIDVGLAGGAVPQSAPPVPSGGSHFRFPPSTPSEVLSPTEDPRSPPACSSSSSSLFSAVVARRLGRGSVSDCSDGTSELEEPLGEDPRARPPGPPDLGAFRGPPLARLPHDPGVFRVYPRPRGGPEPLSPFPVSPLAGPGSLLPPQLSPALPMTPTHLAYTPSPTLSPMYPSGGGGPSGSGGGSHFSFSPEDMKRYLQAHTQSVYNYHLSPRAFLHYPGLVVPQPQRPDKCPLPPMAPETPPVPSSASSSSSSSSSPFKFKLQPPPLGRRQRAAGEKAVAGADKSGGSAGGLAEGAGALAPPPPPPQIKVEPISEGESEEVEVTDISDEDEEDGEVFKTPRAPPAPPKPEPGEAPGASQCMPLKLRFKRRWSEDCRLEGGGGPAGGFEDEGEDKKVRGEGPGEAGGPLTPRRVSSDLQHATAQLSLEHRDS
# Outline: as §1
# ETV3L = molecular target: T7, ETV3L (Homo sapiens, UniProt Q6ZN32 1-361); details: protein: recombinant; tags: N-terminal GST; dsDNA, one strand shown
# T7 sequence: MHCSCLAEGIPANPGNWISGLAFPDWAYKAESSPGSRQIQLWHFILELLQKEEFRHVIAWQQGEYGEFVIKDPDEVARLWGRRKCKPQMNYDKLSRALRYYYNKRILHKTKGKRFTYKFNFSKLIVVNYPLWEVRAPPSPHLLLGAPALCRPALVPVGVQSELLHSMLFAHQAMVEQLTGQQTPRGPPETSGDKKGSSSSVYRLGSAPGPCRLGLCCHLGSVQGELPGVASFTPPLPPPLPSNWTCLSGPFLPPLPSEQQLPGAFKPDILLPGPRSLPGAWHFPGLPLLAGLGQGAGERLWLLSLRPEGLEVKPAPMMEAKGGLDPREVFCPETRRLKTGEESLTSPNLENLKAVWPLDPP
# Outline: as §1
# ETV7 = molecular target: T8, ETV7 (Homo sapiens, UniProt Q9Y603 1-341); details: protein: recombinant; tags: N-terminal GST; dsDNA, one strand shown
# T8 sequence: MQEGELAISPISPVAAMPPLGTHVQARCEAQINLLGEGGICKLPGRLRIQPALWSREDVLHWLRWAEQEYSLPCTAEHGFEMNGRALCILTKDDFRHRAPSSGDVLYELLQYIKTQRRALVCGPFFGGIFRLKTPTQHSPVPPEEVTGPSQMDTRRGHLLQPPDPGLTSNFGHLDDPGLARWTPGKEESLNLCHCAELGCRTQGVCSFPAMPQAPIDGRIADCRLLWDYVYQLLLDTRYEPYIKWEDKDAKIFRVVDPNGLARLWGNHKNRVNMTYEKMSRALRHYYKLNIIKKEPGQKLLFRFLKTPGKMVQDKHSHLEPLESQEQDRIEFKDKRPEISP
# Outline: as §1
# ETV3 = molecular target: T9, ETV3 (Homo sapiens, UniProt P41162-2 1-143); details: protein: recombinant; tags: N-terminal GST; dsDNA, one strand shown
# T9 sequence: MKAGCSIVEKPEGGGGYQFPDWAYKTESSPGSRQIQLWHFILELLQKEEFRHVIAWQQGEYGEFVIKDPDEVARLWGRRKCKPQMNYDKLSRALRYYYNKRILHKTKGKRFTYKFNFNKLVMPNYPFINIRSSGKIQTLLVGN
# Outline: as §1
# ETV6 = ETV6 (Homo sapiens, UniProt P41212 1-452); details: protein: recombinant; tags: N-terminal GST; dsDNA, one strand shown
# Chain of ETV6 (P41212 whole entry): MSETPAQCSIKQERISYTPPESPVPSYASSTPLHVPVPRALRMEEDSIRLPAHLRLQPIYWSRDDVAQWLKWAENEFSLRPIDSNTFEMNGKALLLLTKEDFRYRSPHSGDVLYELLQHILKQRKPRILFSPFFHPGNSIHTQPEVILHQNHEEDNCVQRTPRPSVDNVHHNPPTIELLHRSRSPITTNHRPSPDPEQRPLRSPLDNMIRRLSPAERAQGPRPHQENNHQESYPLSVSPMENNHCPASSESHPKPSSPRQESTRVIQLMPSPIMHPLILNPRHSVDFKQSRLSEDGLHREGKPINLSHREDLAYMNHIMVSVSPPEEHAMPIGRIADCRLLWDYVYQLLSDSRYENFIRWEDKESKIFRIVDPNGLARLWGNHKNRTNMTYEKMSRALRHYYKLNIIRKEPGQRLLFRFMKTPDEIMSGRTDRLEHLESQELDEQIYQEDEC
# Outline: as §1
# ETS2 = molecular target: T10, ETS2 (Homo sapiens, UniProt P15036 1-469); details: protein: recombinant; tags: N-terminal GST; dsDNA, one strand shown
# T10 sequence: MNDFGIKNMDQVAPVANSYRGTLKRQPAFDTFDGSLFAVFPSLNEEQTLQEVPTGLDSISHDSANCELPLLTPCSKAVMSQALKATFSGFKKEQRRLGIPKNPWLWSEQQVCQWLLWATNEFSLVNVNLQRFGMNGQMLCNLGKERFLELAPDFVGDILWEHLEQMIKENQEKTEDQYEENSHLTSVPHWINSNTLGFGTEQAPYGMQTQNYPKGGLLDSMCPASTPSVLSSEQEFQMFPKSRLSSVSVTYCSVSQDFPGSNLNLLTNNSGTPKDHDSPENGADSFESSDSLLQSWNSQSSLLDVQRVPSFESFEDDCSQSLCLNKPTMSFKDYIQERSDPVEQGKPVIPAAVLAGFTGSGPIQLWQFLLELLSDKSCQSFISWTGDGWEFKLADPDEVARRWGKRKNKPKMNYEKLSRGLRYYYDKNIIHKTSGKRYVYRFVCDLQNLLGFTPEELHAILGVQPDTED
# Outline: as §1
# SPDEF = molecular target: T11, SPDEF (Homo sapiens, UniProt O95238 1-335); details: protein: recombinant; tags: N-terminal GST; dsDNA, one strand shown
# T11 sequence: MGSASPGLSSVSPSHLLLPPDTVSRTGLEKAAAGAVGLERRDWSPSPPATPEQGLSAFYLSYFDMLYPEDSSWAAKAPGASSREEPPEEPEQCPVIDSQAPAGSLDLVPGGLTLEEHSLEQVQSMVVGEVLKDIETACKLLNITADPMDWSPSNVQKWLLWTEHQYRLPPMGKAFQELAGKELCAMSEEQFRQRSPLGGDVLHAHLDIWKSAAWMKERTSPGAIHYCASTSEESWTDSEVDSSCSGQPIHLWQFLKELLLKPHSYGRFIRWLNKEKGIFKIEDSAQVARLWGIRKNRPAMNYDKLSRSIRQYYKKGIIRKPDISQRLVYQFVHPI
# Outline: as §1
# ELF5 = molecular target: T12, ELF5 (Homo sapiens, UniProt Q9UKW6-2 1-255); details: protein: recombinant; tags: N-terminal GST; dsDNA, one strand shown
# T12 sequence: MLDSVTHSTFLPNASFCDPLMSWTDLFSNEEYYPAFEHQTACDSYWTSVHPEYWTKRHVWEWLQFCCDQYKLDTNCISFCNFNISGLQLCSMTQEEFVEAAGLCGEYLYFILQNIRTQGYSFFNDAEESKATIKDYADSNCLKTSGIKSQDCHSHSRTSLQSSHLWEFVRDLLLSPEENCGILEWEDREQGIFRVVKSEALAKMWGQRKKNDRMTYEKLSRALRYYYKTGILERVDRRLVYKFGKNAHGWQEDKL
# Outline: as §1
Sequence,binding signal (FEV),binding signal (ETV5),binding signal (HSF1),binding signal (SPIC),binding signal (ELF4),binding signal (ELK4),binding signal (ETV2),binding signal (ELF3),binding signal (CRX),binding signal (ETV1),binding signal (ERF),binding signal (ETV3L),binding signal (ETV7),binding signal (ETV3),binding signal (ETV6),binding signal (ETS2),binding signal (SPDEF),binding signal (ELF5)
GCCGAT,"1.11 fold enrichment (6-mer frequency, TF over GST control)","1.11 fold enrichment (6-mer frequency, TF over GST control)","1.13 fold enrichment (6-mer frequency, TF over GST control)","1.03 fold enrichment (6-mer frequency, TF over GST control)","1.16 fold enrichment (6-mer frequency, TF over GST control)","1.13 fold enrichment (6-mer frequency, TF over GST control)","1.13 fold enrichment (6-mer frequency, TF over GST control)","1.02 fold enrichment (6-mer frequency, TF over GST control)","1.46 fold enrichment (6-mer frequency, TF over GST control)","1.07 fold enrichment (6-mer frequency, TF over GST control)","1.13 fold enrichment (6-mer frequency, TF over GST control)","1.07 fold enrichment (6-mer frequency, TF over GST control)","1.12 fold enrichment (6-mer frequency, TF over GST control)","1.18 fold enrichment (6-mer frequency, TF over GST control)","1.2 fold enrichment (6-mer frequency, TF over GST control)",–,–,–
CCGACA,"1.31 fold enrichment (6-mer frequency, TF over GST control)","1.24 fold enrichment (6-mer frequency, TF over GST control)","1.03 fold enrichment (6-mer frequency, TF over GST control)","1.34 fold enrichment (6-mer frequency, TF over GST control)","1.13 fold enrichment (6-mer frequency, TF over GST control)","1.14 fold enrichment (6-mer frequency, TF over GST control)","1.32 fold enrichment (6-mer frequency, TF over GST control)","1.18 fold enrichment (6-mer frequency, TF over GST control)",–,"1.28 fold enrichment (6-mer frequency, TF over GST control)","1.22 fold enrichment (6-mer frequency, TF over GST control)","1.24 fold enrichment (6-mer frequency, TF over GST control)","1.13 fold enrichment (6-mer frequency, TF over GST control)","1.24 fold enrichment (6-mer frequency, TF over GST control)","1.23 fold enrichment (6-mer frequency, TF over GST control)","1.26 fold enrichment (6-mer frequency, TF over GST control)","1.27 fold enrichment (6-mer frequency, TF over GST control)","1.25 fold enrichment (6-mer frequency, TF over GST control)"
